Data taken from PMC4552634, “A New Set of Chemical Starting Points with Plasmodium falciparum Transmission-Blocking Potential for Antimalarial Drug Discovery” (PLoS ONE, 2015).
Read-outs that look alike come from different tables or passages of the source. Hit rate of the full screen: of about 13,000 compounds, about 3,200 (25%) showed an effect of 50% or more. Some of the results follow.

System: P. falciparum stage V gametocytes
Parameters: BacTiter-Glo ATP luminescence viability of purified stage V gametocytes in 384-well plates, per cent inhibition versus DMSO
Settings: 48 h, 5 µM, inhibitor

Compound | % Inhibition [%] | % Inhibition (% Inhibition) [%]
O=C(NCCCCN1CCC(c2ccc(OC(F)(F)F)cc2)CC1)c1ccc(NC(=O)c2ccc(Cl)cc2)cc1 [TCMDC-138327] | 35.48 | –
O=C(Nc1ccc(C(F)(F)F)cc1)N[C@H]1CCN(CCCCCNC(=O)C2CC2c2ccc(Cl)c(Cl)c2)C1 (some centres unmarked) [TCMDC-136272] | 93.26 | –
CCCN1CCN(CC(O)CNC(=O)Nc2ccc(Cl)cc2)CC1 (centres unmarked) [TCMDC-134645] | -0.7262 | –
COc1ccc(-c2ccc(NC(=O)c3cccc(Cl)c3)cc2)cc1CN1CCCC1 [TCMDC-132525] | 40.62 | –
O=C(N[C@H](Cc1ccc(Cl)cc1)C(=O)N1CCN(c2ccnc3cc(Cl)ccc23)CC1)[C@H]1Cc2ccccc2CN1 [TCMDC-141498] | 2.012 | –
O=C(NC1CCN(c2ccnc3cc(Cl)ccc23)C1)c1ccc(F)cc1 (centres unmarked) [TCMDC-133653] | -3.627 | –
NC(N)=Nc1nc(-c2cccc(NC(=O)Cc3ccccc3)c2)cs1 [TCMDC-139599] | 13.87 | –
Cc1cc(N(C)C)nc(Nc2ccc(NC(=O)CCc3ccccc3)cc2)n1 [TCMDC-124721] | 2.562 | –
c1ccc2ncc(CNCCCCCCCCNCc3cnc4ccccc4c3)cc2c1 [TCMDC-137744] | 97.27 | –
NC(=O)c1ccsc1NC(=O)CNC(c1ccc(F)cc1)c1cccs1 (centres unmarked) [TCMDC-125036] | 5.053 | –
Cc1cc(N[C@@H](Cc2ccccc2)C(=O)Nc2ccccc2)nc(Nc2ccccc2)n1 [TCMDC-134736] | -2.834 | –
OCc1ccc(-c2cncc(Nc3ccc(F)c(Cl)c3)c2)cc1 [TCMDC-136671] | -20.21 | –
Cn1nc(C(F)(F)F)c(-c2ccc(Br)cc2)c1NC(=O)Nc1ccc(F)cc1F [TCMDC-124576] | 44.22 | –
CN(C)CCCNc1ncnc2c1[nH]c1ccc(Cl)cc12 [TCMDC-124579] | 36.17 | –
COc1ccc(NC(=O)/C=C/c2ccccc2Cl)cc1OCCN1CCC(N2CCCCC2)CC1 [TCMDC-140698] | -6.505 | –
Cc1[nH]nc2ccc(-c3cc(OC[C@@H](N)Cc4ccccc4)cnc3-c3ccccc3OCc3cccc(F)c3)cc12 [TCMDC-136224] | -9.479 | –
N#Cc1ccccc1C1CCN(C2CCC(Nc3cc(-c4cccnc4)ccn3)CC2)CC1 (centres unmarked) [TCMDC-134834] | -2.713 | –
CN(C)CCOc1cc(NC(=O)Nc2cccc([N+](=O)[O-])c2)ccc1I [TCMDC-139158] | 11.15 | –
O=C(Nc1ccc(N2CCCN(Cc3cccc(F)c3)CC2)cc1)c1cccs1 [TCMDC-135012] | -8.127 | –
CCNc1cc(C(=O)N[C@@H](Cc2ccccc2)[C@H](O)CNCc2cc(C#N)ccc2OC)cc(N2CCCC2=O)c1 [TCMDC-141684] | 32.6 | –
CC(C)C[C@H](NC(=O)c1ccc(OCCN2CCOCC2)cc1)C(=O)N[C@H](/C=N/N1CCNC1=O)CCc1ccccc1 [TCMDC-136156] | 19.17 | –
Cc1nc(N)nc(N)c1CCCOc1ccccc1Br [TCMDC-138069] | -36.44 | –
CS(=O)(=O)c1ccc(CCNCc2ccc(-c3ccc(CN(C(=O)c4ccc(Cl)nc4)C4CCN(Cc5ccccc5)CC4)cc3)nc2)cc1 [TCMDC-141519] | 96.79 | –
Cc1nc2c(s1)c(=O)cc(CCc1cccc(F)c1F)n2CC(=O)N(Cc1ccc(-c2ccc(C(F)(F)F)cc2)cc1)C1CCN(C(C)C)CC1 [TCMDC-141264] | 113.7 | –

Compound | % Inhibition [%] | % Inhibition (% Inhibition) [%]
CCN(CC)S(=O)(=O)c1ccc(C(=O)Oc2ccccc2N(Cc2ccc(OC)cc2)C2=NS(=O)(=O)c3ccccc32)cc1 [TCMDC-125657] | 32.63 | –
O=c1c2ccc(Sc3ccccn3)cc2n(-c2ccccc2)c2cc(Sc3ccccn3)ccc12 [TCMDC-137528] | 7.065 | –
OCCN1CCN(c2ccc(Nc3ccnc4cc5ccccc5cc34)cc2)CC1 [TCMDC-123915] | 73.35 | –
COc1cc(C(=O)N2COCC(CCCN3CCC(N4CCCC4)CC3)(c3ccc(Cl)c(Cl)c3)C2)cc(OC)c1OC (centres unmarked) [TCMDC-141758] | 14.16 | –
COc1ccc2nccc([C@@H](O)CN3C4CCC3CC(NCc3ccc5c(n3)NC(=O)CS5)C4)c2n1 (some centres unmarked) [TCMDC-134697] | 50.82 | –
CC(=O)Nc1ccc(CN2CCC(N(C)c3ccc(NC(=O)c4cccc(C)c4)cc3)CC2)cc1 [TCMDC-134985] | -13.81 | –
Cc1[nH]c(C)c(-c2ccc(Oc3ccc(Cl)cc3)cc2)c(=O)c1C [TCMDC-137378] | 85.12 | –
CN(C)C(C)(C)CN(Cc1ccc(-c2ccc(C(F)(F)F)cc2)cc1)C(=O)Cn1c(CCc2cccc(F)c2F)nc(=O)c2ccccc21 [TCMDC-141050] | 88.12 | –
CCCNC(=O)C1Cc2cc(OC)c(OC)cc2C2(N1)C(=O)N(Cc1cccc(OC)c1)c1ccccc12 (stereo not drawn) [TCMDC-141464] | 26.41 | –
Cc1ccc(Cc2cccc3nc(N)nc(N)c23)cc1 [TCMDC-137730] | -6.399 | –
NC1=Nc2ccc(Cl)cc2C1(O)c1ccccc1 (centres unmarked) [TCMDC-123492] | 3.06 | –
CC(C)CNCc1ccc(-c2ccccc2CN(C(=O)NCCc2ccccc2)C2CCN(Cc3ccccc3)CC2)cc1 [TCMDC-140609] | 78.77 | –
COc1csc2cc(Br)ccc12 [TCMDC-139000] | 9.347 | –
COc1ccc(-c2ccc(CNC(=O)c3ccc(C#N)cc3)c(F)c2)cc1CN1CCCN(C)CC1 [TCMDC-133368] | -37.75 | –
Fc1ccc(Nc2ccnc3cc(-c4cccc(CN5CCCCC5)c4)ccc23)c(Cl)c1 [TCMDC-138418] | 24.75 | –
Cc1cc(-c2c[nH]c3ncc(-c4cccc5ncccc45)cc23)ccc1C(=O)O.O=C(O)C(F)(F)F [TCMDC-136377] | 16.5 | –
Cn1c(NC(=O)c2ccc(CNC(=O)c3ccc(O)c(-c4ccc(Cl)c(Cl)c4)c3)cc2)nc2ccccc21 [TCMDC-140881] | -6.168 | –
FC(F)(F)c1cc(C(F)(F)F)c2cc(CNCCCNc3nc4ccccc4[nH]3)[nH]c2c1 [TCMDC-139965] | -11.18 | –
CCN(CCCN1CCCCC1)c1nc(C)cc(Nc2ccc(Cl)cc2)n1 [TCMDC-137045] | 21.21 | –
COc1ccc(CNc2nc(Nc3cccc(C#N)c3)nc(Nc3cccc(C#N)c3)n2)cc1Cl [TCMDC-138547] | 52.56 | –
Cc1cc(N[C@@H](CC(C)C)C(=O)NCCc2ccccc2)nc(Nc2ccccc2)n1 [TCMDC-134742] | -5.247 | –
CCc1cn2c3c(cc(C(=O)N[C@@H](Cc4ccccc4)[C@H](O)CNC(C)(C)c4cccc(OC)c4)cc13)N(C)S(=O)(=O)C2 [TCMDC-135393] | 41.96 | –
COc1ccc(-c2ccc(NC(=O)c3ccc(Cl)cc3)cc2)cc1CN(C)CCN(C)C [TCMDC-132511] | 46.96 | –
CNC(=O)C1Cc2c([nH]c3ccc(Cl)cc23)C2(CCN(CCc3ccccc3)CC2)N1 (centres unmarked) [TCMDC-141285] | -33.98 | –

Compound | % Inhibition [%] | % Inhibition (% Inhibition) [%]
CC(=O)Nc1ncc(C(=O)Nc2cccc(-c3cccc(-c4nc5ccc(F)cc5[nH]4)c3)c2)s1 [TCMDC-136914] | -0.106 | –
COc1ccc2sc(CNCCCNc3cc(=O)c4ccccc4[nH]3)c(Cl)c2c1 [TCMDC-140334] | -8.727 | –
N#Cc1ccc2c(c1)CN(CC[C@H]1CC[C@H](NC(=O)/C=C/c3c[nH]c4ccccc34)CC1)CC2 [TCMDC-139133] | – | 11.83
COc1ccc(-c2cccc(NC(=O)c3ccc(F)cc3)c2)cc1CN1CCCN(C)CC1 [TCMDC-132607] | 5.891 | –
O=C1CCCC1Sc1nc2ccccc2c(=O)n1-c1ccc(Cl)c(Cl)c1 (centres unmarked) [TCMDC-125029] | -36.37 | –
CC[C@H](C)CNC(=O)c1cncc(-c2ccc(CNCCOc3ccccc3)cc2)c1 [TCMDC-134239] | -0.3321 | –
COc1ccc(NC(=O)[C@H](Cc2ccccc2)Nc2cc(C)nc(NCCc3cccnc3)n2)cc1 [TCMDC-134818] | 72.32 | –
COc1ccc(C=CC(=O)Nc2ccc(N3CCCC3)cc2)cc1 [TCMDC-125750] | -68.82 | –
CC(C)(C)c1cc(CN2CCN(Cc3ccccc3)CC2)cc(C(C)(C)C)c1O [TCMDC-125537] | -7.705 | –
CC(C)c1ccc(CN2CCC(CNC(=O)c3cc(-c4cccc(F)c4)cs3)C2)cc1 (centres unmarked) [TCMDC-134437] | 107.7 | –
CN1CCc2ccc(NC(=O)Nc3cccc(C(=O)c4ccccc4)c3)cc2C1 [TCMDC-139177] | -22.18 | –
Cc1cnc(NCCc2ccc(F)cc2)nc1N[C@@H](CC(C)C)C(=O)Nc1ccccc1 [TCMDC-134851] | -15.21 | –
CCc1c(CCNCCc2cccc(CCNCCc3ccc(OC)c(OC)c3CC)c2)ccc(OC)c1OC [TCMDC-132056] | 108.6 | –
Cc1cc(N(C)C)nc(Nc2ccc(NC(=O)c3ccccc3C)cc2)n1 [TCMDC-124729] | -17.39 | –
O=C(NCCCCN1CCC(C(c2ccccc2)c2ccccc2)CC1)c1ccc(NC(=O)c2ccc(Cl)cc2)cc1 [TCMDC-138332] | -3.792 | –
CCCCNC[C@@H](O)[C@H](Cc1ccccc1)NC(=O)c1cc2c3c(c1)c(CC)cn3CCS(=O)(=O)N2C [TCMDC-135802] | 53.96 | –
C=C[C@H]1CN2CC[C@H]1C[C@H]2[C@H](OS(=O)(=O)O)c1ccnc2ccccc12 [TCMDC-138341] | 14.93 | –
N=c1n(Cc2ccccc2)c2ccccc2n1CC(O)c1ccc(Cl)cc1 (stereo not drawn) [TCMDC-124078] | 66.41 | –
COc1ccc(NS(=O)(=O)c2cccc(C(=O)Nc3ccc(C(F)(F)F)cc3)c2)cc1N1CCN(CC(C)C)CC1 [TCMDC-141780] | -61.2 | –
O=S(=O)(c1ccc(NC(=S)NN=Cc2ccccn2)cc1)N1CCCCC1 [TCMDC-125787] | 60.8 | –
O=c1ccc2ccc(F)c3c2n1CC3CN1CCC(NCc2ccc(-c3cccc(Cl)c3)nc2)CC1 (centres unmarked) [TCMDC-134409] | -72.08 | –
O=C(Nc1ccc2nc3n(c(=O)c2c1)CCCCC3)C(=O)N1CCN(c2ccc(F)cc2)CC1 [TCMDC-125293] | -18.55 | –
Cc1cccc2nc(-c3ccc(-c4ccc(NC(=O)Nc5ccc(F)c(F)c5F)cc4)s3)[nH]c12 [TCMDC-133222] | -13.04 | –
